Only some compounds are listed: those with a hit (about 17% of all), similar ones and a draw of the others.
TGFb SMAD3 inh: TGF-b pathway inhibition | HepG2 CAGA-GFP TGF-b/SMAD3 reporter, GFP fluorescence, 18 h; TGF-beta stimulated, 500 pg/mL final | Potency, µM (top dose mostly 46.1 µM), for inactives: at the top dose activity, negative = inhibition, usual class: inhibitors | 410,000 tested, 1.2% active | AID 588855; note: % is set by controls: 0 for no effect and ±100 for the full control effect; nearly all actives have a fitted effect of over 65% in size
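First, reporter cells (HEPG2 CAGA-GFP) rested 2 h at 37 degrees C. Next, compounds were pinned in and TGF-beta added to 500 pg/mL final. After 18 h, GFP was imaged per cell and summed per well.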
DT40 TDP1 no CPT: qHTS for Inhibitors of human tyrosyl-DNA phosphodiesterase 1 (TDP1): qHTS in cells in absence of CPT | 420,000 tested, 15% active | Potency, µM (series often up to 46.2 µM), inactives show top-dose activity change, negative = growth inhibition, hits mostly inhibitors | DT40 Tdp1-/- hTDP1 cells, no CPT, ATP luminescence, 48 h; note: % is set by controls: 0 for no effect and ±100 for the full control effect; nearly all actives have a fitted effect of over 55% in size
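No-CPT arm: Tdp1-/-;hTDP1 DT40 cells (400/well) plus compounds, incubated ≥48 hr at 37 °C. Readout CellTiter-Glo luminescence.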
DT40 TDP1 CPT: growth inhibition of DT40 Tdp1-/-;hTDP1 cells with camptothecin (screen for TDP1 inhibitors) | AID 686979 | Potency, µM (top dose mostly 46.2 µM), without a hit: at the highest dose activity change, negative = growth inhibition, most hits filed as inhibitors | chicken DT40 Tdp1-/-;hTDP1 cells + 20 nM CPT, ATP luminescence, 48 h | 420,000 tested, 12% active; note: % is set by controls: 0 for no effect and ±100 for the full control effect; nearly all actives have a fitted effect of over 55% in size
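Chicken DT40 Tdp1-/- cells stably complemented with human TDP1 were seeded at 400 cells/well in medium containing 20 nM camptothecin, exposed to pin-transferred compounds, and grown at 37 °C for at least 48 hr. Viability was read as ATP luminescence.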
HT1080 IDH1KD tx: HT-1080 IDH1 knockdown cell toxicity (counter line) | Potency, µM (doses to about 46.1 µM), inactives show at the top dose activity, negative = toxicity, hits mostly cytotoxic | HT-1080 IDH1 knockdown viability, ATP luminescence, 48 h | 360,000 tested, 2% active;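 note: 0% = DMSO wells and -100% = cell-free medium wells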
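After a 2 h attachment period, IDH1KD HT-1080 cells took pin-transferred compound for 48 h at 37 °C; ATP-based luminescence after 10 min room-temperature reagent incubation reported viability.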
HepG2 tox-1: counter-screen for TGF-b inhibitors: cytotoxicity in HepG2 cells. Potency, µM (titrated, usually from 46.1 µM), inactives show top-dose activity change, negative = cytotoxicity, most hits filed as cytotoxic. 410,000 tested, 0.76% active. HepG2 CAGA-GFP viability, ATP luminescence, 18 h. AID 588856
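HepG2 CAGA-GFP cells (1000/well, DMEM with 1% FBS) received compound, then TGF-beta at 500 pg/mL final, and were incubated 18 hours at 37 degrees C. Viability was read by CellTiter-Glo luminescence. Media-only wells were set as complete cell-killing and DMSO as no toxicity.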
HT1080NT lethal: kills 2HG-producing HT-1080-NT fibrosarcoma cells; HT-1080-NT fibrosarcoma viability, CellTiter-Glo ATP luminescence, 48 h; Potency, µM (top dose mostly 46.1 µM), for inactives: at the top dose activity, negative = less viability, most hits filed as cytotoxic; 360,000 tested, 1.6% active; AID 686970;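 note: NT is the 2HG producing partner of a matched IDH1 knockdown line; 0% = DMSO-treated cells and -100% = media-only wells without cells; nearly all actives have a fitted effect of over 55% in size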
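Toxicity toward the 2HG-producing NT line was scored as %Activity, normalised to DMSO and no-cell wells, from CellTiter-Glo luminescence after 48 hours' treatment.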
TGFb CAGA inh: confirmation of TGF-b signaling inhibitors in HepG2 reporter cells | shares compounds with TGFb SMAD3 inh | HepG2 CAGA-GFP TGF-b reporter, GFP fluorescence, 18 h; cells stimulated with TGF-beta, 500 pg/mL | Potency, µM (highest dose often 46.1 µM), for the others: at the highest dose activity, negative = inhibition, hits mostly inhibitors | 1,600 tested, 63% active | AID 720534; note: % is set by controls: 0 for no effect and ±100 for the full control effect; nearly all actives have a fitted effect of over 65% in size
HepG2 tox-2: HepG2 cytotoxicity, TGF-b inhibitor counterscreen; shares compounds with TGFb SMAD3 inh; HepG2 CAGA-GFP viability, ATP luminescence, 18 h; cells stimulated with TGF-beta, 500 pg/mL; Potency, µM (top dose mostly 46.1 µM), for inactives: at the highest dose activity, negative = cytotoxicity, hits mostly inhibitors; 1,600 tested, 27% active; AID 720535; note: % is set by controls: 0 for no effect and ±100 for the full control effect; nearly all actives have a fitted effect of over 70% in size
TGFb CCL64 inh: TGF-b inhibition, CCL64 orthogonal assay; shares compounds with TGFb SMAD3 inh; CCL64 CAGA-GFP reporter, TGF-b stimulated, GFP fluorescence, 18 h; Potency, µM (series often up to 46.1 µM), for the others: at the top dose activity, negative = inhibition, hits mostly inhibitors; 1,600 tested, 41% active; AID 720536; note: nearly all actives have a fitted effect of over 65% in size
TGFb COP inh: TGF-b inhibition validated with COP promoter; shares compounds with TGFb SMAD3 inh; HepG2 COP-GFP TGF-b reporter, GFP fluorescence, 18 h; cells stimulated by added recombinant TGF-beta; Potency, µM (highest dose often 46.1 µM), inactives show top-dose activity, negative = inhibition, usual class: inhibitors; 1,600 tested, 3% active; note: nearly all actives have a fitted effect of over 70% in size
* hit, by the source's call; ? = inconclusive; . = no result shown. Calls come from the whole dose curve; as a rule, active = well fitted curve in the direction sought with a large enough effect; inconclusive = small, poorly fitted or top-dose-only effect, or another doubt; inactive = no such curve, though single readings can be large; an effect the other way counts as inactive or inconclusive. Potency is the fitted concentration of half-maximal effect.

SMILES	TGFb SMAD3 inh	DT40 TDP1 no CPT	DT40 TDP1 CPT	HT1080 IDH1KD tx	HepG2 tox-1	HT1080NT lethal	TGFb CAGA inh	HepG2 tox-2	TGFb CCL64 inh	TGFb COP inh
NC1=NC[C@H](Cc2ccc(O)cc2)N1CCc1cc(C(F)(F)F)cc(C(F)(F)F)c1	1.1µM*	?	?	2%	-4%	-1%	0%	-5%	3%	3%
Clc1ccc(-n2nnnc2Sc2ncnc3sccc23)cc1	10µM*	1.8µM*	2.3µM*	?	-105%	21µM*	4.6µM*	16µM*	2.9µM*	?
COc1ccc(NC(=O)CCCSc2nc(-c3ccco3)cc(C(F)(F)F)n2)cc1OC	?	?	?	-25%	-4%	-24%	?	-11%	-28%	3%
O=S(=O)(CCOc1ccccc1)c1nc2ccccc2[nH]1	16µM*	23µM*	?	?	-33%	?	6.5µM*	23µM*	16µM*	?
CCC1=Nc2cc(C(=O)NCc3ccco3)ccc2Sc2ccc(C)cc21	?	1.3µM*	1.5µM*	1.3µM*	-25%	1.3µM*	2.3µM*	-18%	1.5µM*	11%
COc1cccc(Nc2nc(NCC3CCCO3)c3ccccc3n2)c1 (stereo unspecified)	6.3µM*	5.2µM*	6.5µM*	?	10µM*	-18%	?	?	21µM*	91%
S=C(NCc1ccco1)Nc1ccc(Oc2ccc(Cl)cc2)cc1	16µM*	?	?	?	-22%	?	?	?	?	57%
CC(=O)Nc1ccc(NC(=O)c2ccc(-c3ccnn3C)c3ccoc23)cc1	11%	?	?	0%	-12%	-4%	.	.	.	.
CCc1ccccc1-n1c(N)c(C(=O)OC)c2nc3ccccc3nc21	21%	?	-19%	.	-6%	.	.	.	.	.
c1ccc(-c2nc3nonc3nc2-c2ccccc2)cc1	8.9µM*	13µM*	21µM*	?	10µM*	-27%	15µM*	?	?	?
O=c1c(Br)c(Br)cnn1-c1ccccc1	10µM*	3.7µM*	4.1µM*	4.1µM*	13µM*	2.9µM*	4.6µM*	8.2µM*	4.6µM*	?
O=Cc1c(NCCN2CCCC2)c2ccccc2[nH]c1=O	5%	-4%	11%	2%	13%	6%	.	.	.	.
O=Cc1cn(CC(=O)Nc2ccc3c(c2)OCO3)c2ccccc12	7.1µM*	16µM*	?	0%	-25%	-2%	8.2µM*	3.3µM*	15%	34%
CCC(=O)N1CCc2cc(CNC(=O)c3ccc(C#N)cc3)ccc21	2%	-23%	?	.	1%	.	.	.	.	.
